Results taken from PubChem BioAssay (NCI).
Compounds without any hit were thinned out: in the full panel of roughly 83,000, 20% have a hit.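 Step 1: grow cells in 96-well plates. Step 2: add test compound at a single concentration. Step 3: incubate 48 h. Step 4: record percent growth.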 Active and inactive are the calls of the source. How the source made its calls: active means growth percent below 10; inactive means the rest.

Columns and labels:
Assay in all cases: NCI-60 one-dose screen, 48 h (100 = growth as untreated, 0 = no growth, -100 = all killed)
Details in all cases: 10 µM unless noted
[1] = system: NCI-H23 lung
[2] = system: NCI-H226 lung
[3] = system: NCI-H322M lung
[4] = system: HOP-62 NSCLC
[5] = system: NCI-H460 lung
[6] = system: HOP-92 NSCLC
[7] = system: NCI-H522 lung
[8] = system: A549/ATCC NSCLC
[9] = system: 786-0 renal
[10] = system: COLO 205 colon

Measured: growth

CC(=O)O[C@H]1C(=O)[C@@]2(C)[C@H]([C@H](OC(=O)c3ccccc3)[C@]3(O)C[C@H](OC(=O)[C@H](OC(=O)OC[C@H]4COC(C)(C)O4)[C@@H](NC(=O)c4ccccc4)c4ccccc4)C(C)=C1C3(C)C)[C@]1(OC(C)=O)CO[C@@H]1C[C@@H]2O
active: [5] 4.16% | [7] 5.12% | [10] -15.1%
inactive: [1] 21.6% | [2] 55.5% | [3] 14.9% | [4] 21.7% | [6] 53.4% | [8] 12.5% | [9] 20.2%

Cc1cc(C)cc(Nc2nc3c(s2)CC[C@@]2(C)C3=CC[C@@H]3[C@@H]2CC[C@]2(C)C(=O)CC[C@@H]32)c1
inactive: [1] 76.9% | [2] 49.9% | [3] 79.9% | [4] 90% | [5] 49.5% | [6] 70.7% | [7] 66.1% | [8] 72.9% | [9] 31% | [10] 92.5%

COc1ccc(/C=C\c2cc(OC)c(OC)c(OC)c2)cc1NS(=O)(=O)c1ccc(Cl)cc1
inactive: [1] 75.3% | [2] 70.9% | [3] 73.1% | [4] 83.9% | [5] 84.1% | [6] 37% | [7] 25.9% | [8] 58.9% | [9] 78% | [10] 73.6%

CCC1(C(C)C)C(=O)NC(=S)NC1=O
inactive: [1] 117% | [2] 90.5% | [3] 106% | [4] 102% | [5] 102% | [6] 91.5% | [7] 105% | [8] 95.7% | [9] 108% | [10] 123%

CCCCCCCC[N+](C)(CCCCCCCC)CCCCCCCC
active: [1] -97% | [2] -86.2% | [3] -100% | [4] -92.2% | [5] -100% | [6] -70% | [7] -99.9% | [8] -100% | [9] -95.7% | [10] -60.7%

CC[C@]12C=CCN3CC[C@@]4(c5ccc(OC)cc5N(C)[C@H]4[C@@](O)(C(=O)OC)[C@@H]1OC(=O)CCCC[P+](c1ccccc1)(c1ccccc1)c1ccccc1)[C@@H]32
inactive: [2] 15.1% | [3] 47.1% | [4] 26.4% | [5] 18.4% | [8] 22.1% | [9] 57.2%
active: [1] 6.4% | [6] -30% | [7] -5.5% | [10] -93.7%

CC(=O)c1ccc(C(=O)NCC2CCC3(CC2)OOC2(CCCCC2)OO3)cc1
active: [6] -31.4% | [9] -70.5%
inactive: [1] 22.8% | [2] 85.8% | [3] 89.8% | [4] 16.4% | [5] 88.1% | [7] 60.8% | [8] 23.5% | [10] 97.1%

CC1=C(CCCOC(=O)CN)C2=C(C)C3(CC3)[C@@](C)(O)C(=O)C2=C1
active: [1] 9.41%
inactive: [2] 90.5% | [3] 97.1% | [4] 71.5% | [5] 15.3% | [6] 70.5% | [7] 66.2% | [8] 68.7% | [9] 78.8% | [10] 49.6%

O=C(Nc1ccc(O)cc1)C(Cl)(Cl)Cl
inactive: [1] 101% | [2] 101% | [3] 102% | [4] 104% | [5] 105% | [6] 105% | [7] 91.2% | [8] 98.4% | [9] 95.2% | [10] 102%

O=C(N/N=C\c1ccc(N(CCCl)CCCl)cc1)c1cccc([N+](=O)[O-])c1
active: [4] -2.12%
inactive: [1] 87.7% | [2] 46.6% | [3] 121% | [5] 69.1% | [6] 92.4% | [7] 107% | [8] 90.4% | [9] 96.7% | [10] 102%

COc1cc(NC(C)CCCNC2CN3CCC2CC3)c2ncccc2c1 (stereo not given)
inactive: [1] 84.5% | [2] 87.4% | [3] 63.3% | [4] 75.8% | [5] 106% | [6] 46.6% | [7] 82.1% | [8] 95.1% | [9] 62.5% | [10] 35.3%

COc1ccc(-n2c(C)nc3cc(OC)c(OC)cc3c2=O)cc1OC
inactive: [1] 101% | [2] 99.1% | [3] 97% | [4] 102% | [5] 106% | [6] 103% | [7] 101% | [8] 98% | [9] 102% | [10] 99.5%
